In all, about 230,000 compounds went through this assay and about 1,500 (0.65%) were called active.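 How the source made its calls: active means pattern-corrected inhibition of lipid staining of at least 50% with the nuclear-stain viability signal not falling by more than 50%; inactive means the rest, inconclusive results apart.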 For the sample, actives were picked, then their nearest neighbours and some compounds at random.
Experiment: TAG lipid buildup reduction in H9c2 cells – cell-based, uHTS, fluorescence, primary screen (AID 651582);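 on inhibition: 0% = DMSO wells and 100% = triacsin C control wells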
Conditions: Nile Red lipid (TAG) fluorescence, at 12.5 µM, cells loaded with 200 µM oleic acid; DAPI nuclei signal change (viability), lower = more cytotoxic: measured here: DAPI nuclei count viability; inhibition: stronger effect = higher value

Structure (SMILES)	DAPI nuclei signal change (viability), lower = more cytotoxic [%]	inhibition
COc1ccccc1-c1nn(Cc2ccccc2)cc1C(=O)N1CCN(c2ncccn2)CC1	-19.5	12.4% (inactive)
CC(=O)c1cccc(-c2cnc3c(NC=O)cc(-c4cccc(C(=O)N(C)C)c4)cn23)c1	-7.72	11.7% (inactive)
O=C(OC12CC3CC(CC(C3)C1)C2)c1ccc(NCc2cc(O)ccc2O)cc1	-61.6	111% (inactive)
COc1cccc(NC(=O)CN(C)C(=O)c2ccccc2CCc2ccccc2)c1	-2.81	1.2% (inactive)
CCCCCC(=O)Nc1ccc2oc(-c3ccncc3)nc2c1	-5.68	4.08% (inactive)
COc1ccccc1Nc1nc(N)nc(CN(C)C2CCCCC2)n1	-2.24	-18.7% (inactive)
CC(=O)Oc1ccc(Cn2c(C)c(C(=O)NCc3ccc(C#N)cc3)sc2=O)cc1	-0.306	-4.77% (inactive)
CCN1CCN(C(=O)c2ccccc2N(C)S(=O)(=O)c2ccc(C)cc2)CC1	-0.758	7.33% (inactive)
CC1(C(=O)NCc2ccco2)Cc2c(-c3ccc4c(c3)OCO4)ccnc2O1 (stereo unspecified)	-35.6	52.2% (active)
COc1cc(C(O)c2nc(-c3cnn(C)c3)cs2)ccc1F (stereo unspecified)	-5.42	-0.779% (inactive)
COc1ccc(C(=O)Nc2nc(-c3ccc(OC)cc3)c(-c3ccc([N+](=O)[O-])cc3)s2)cc1	-4.41	61.8% (active)
COc1ccc(Nc2ccc3ccccc3c2)cc1	8.55	8.64% (inactive)
CC1(C(=O)NCc2ccc(F)c(F)c2)Cc2c(-c3ccc4c(c3)OCO4)ccnc2O1 (stereo unspecified)	-30.3	36.2% (inactive)
CCN(C(=O)COC(=O)c1cc(S(=O)(=O)N2CCc3ccccc32)ccc1OC)C1CCS(=O)(=O)C1 (stereo unspecified)	-4.55	3.02% (inactive)
CNC(=O)NC(=O)C(C)N1CCN(C/C=C/c2ccccc2)CC1 (stereo unspecified)	3.57	4.65% (inactive)
Cc1ccc(N(Cc2ccccc2O)C(=O)c2ccccc2F)cc1	2.35	-3.73% (inactive)
O=C(Cn1cnc2c(OCc3ccccc3)ncnc21)NCCCn1ccnc1	9.45	-7.19% (inactive)
O=C(COC(=O)c1ccc(F)cc1)NCC1COc2ccccc2O1 (stereo unspecified)	-0.149	4.29% (inactive)
CC(=O)NC12CC3CC(C1)CC(C(=O)N1CCN(C(=O)c4ccco4)CC1)(C3)C2	0.13	-4.34% (inactive)
COc1ccc2sc(-c3ccc(S(C)(=O)=O)cc3)c(C#Cc3cncn3C)c2c1	54.1	93.5% (active)
O=C(Nc1ccccc1)Oc1cccc2cccnc12	-22.4	63.4% (active)
COc1ccc(-c2cc(-c3ccc(N)cc3)nc(N)c2C#N)cc1OC	172	21.5% (inactive)
O=C(CSc1nc(Nc2ccccc2)nc(N2CCOCC2)n1)Nc1cc(Cl)ccc1O	-18.9	34.4% (inactive)
CCn1c2ccccc2c2cc(NC(=O)CNC)ccc21	-1.08	10.2% (inactive)
CC1C(=O)N(Cc2cn(CC3CCCCC3)nn2)CCS(=O)(=O)N1Cc1ccc(-c2cccc(N(C)C)c2)cc1 (stereo unspecified)	-0.553	-17.1% (inactive)
O=C(COC(=O)c1cccc(Cl)c1Cl)NC1CCCCCC1	6.13	-15.2% (inactive)
Cc1ccccc1Cn1c(C)c(C(=O)NCc2cccc(C(F)(F)F)c2)sc1=O	2.91	13.2% (inactive)

Structure (SMILES)	DAPI nuclei signal change (viability), lower = more cytotoxic [%]	inhibition
O=C(Nc1nc2ccc([N+](=O)[O-])cc2s1)c1ccncc1	12.5	-10.5% (inactive)
O=C(CCN1CCN(C/C=C/c2ccccc2)CC1)Nc1cccc(F)c1	11.8	13.2% (inactive)
CN(C)CCNC(=O)c1cccc(-c2cnc3c(NC=O)cc(-c4cccc(C(F)(F)F)c4)cn23)c1	-5.39	55.2% (active)
CN(C)C(=S)N=c1ssc(=S)n1Cc1ccco1	-24	51% (active)
N#Cc1ccc(-c2ccc3nccn3c2)cc1	18.4	-21.5% (inactive)
CCC(=O)N1CCN(c2ccccc2NC(=O)COc2cccc(C)c2C)CC1	-0.0457	-24.8% (inactive)
Cc1c(NS(=O)(=O)c2cccc(C(=O)Nc3ccc(SC(F)F)cc3)c2)c(=O)n(-c2ccccc2)n1C	-2.02	-3.28% (inactive)
O=C(COC(=O)/C=C/c1cccc(Cl)c1)NCc1cccs1	-2.53	1.94% (inactive)
COc1ccc(CNC(=O)C[C@H]2C[C@H](C(=O)N3CCOCC3)[C@@]3(CCC4CCCC4)c4[nH]c5ccc(Cl)cc5c4CCN3C2=O)cc1OC	0.251	63.8% (active)
COc1ccc(NC(=O)c2cc(-c3ccc(C)cc3)on2)cc1	4.01	-3.75% (inactive)
O=C(NCc1nnnn1-c1ccc(Cl)cc1)c1ccc2c(c1)OCO2	1.1	-6.02% (inactive)
CC(=O)c1ccc(Oc2cc(C)nc(-n3nc(C)cc3C)n2)cc1	-32.4	61.3% (active)
Cc1cccc(NC(=O)c2ccc([N+](=O)[O-])o2)c1	-57.9	80.8% (inactive)
Cc1onc(-c2c(F)cccc2Cl)c1C(=O)OCC(=O)N1C(C)CCCC1C (stereo unspecified)	-2.4	8.89% (inactive)
COc1ccc(NC(=O)C2Cc3c(-c4ccc5c(c4)OCO5)ccnc3O2)cn1 (stereo unspecified)	-129	146% (inactive)
COc1ccc(Cc2nnc(N/N=C/c3ccccc3O)[nH]c2=O)cc1OC	-27	50.4% (active)
CCCOC(=O)c1[nH]c2c(c1C)C(=O)CC(c1cccs1)C2 (stereo unspecified)	-13.9	64.7% (active)
CCCCc1ccc(NS(=O)(=O)c2cccc(C(=O)N3CCCN(C)CC3)c2)cc1	4.43	-11.5% (inactive)
Cc1cccc(NC(=O)c2cccc(C(F)(F)F)c2)c1	-13.3	-0.148% (inactive)
CN(O)C(=S)c1ccccc1	-65.1	90.7% (inactive)
Cc1ccc(C)c(S(=O)(=O)N(C)c2ccc(OC(=O)C3CCN(C(=O)c4ccc(F)cc4)CC3)cc2)c1	0.336	-28% (inactive)
COc1ccc2[nH]c3c(c2c1)CCN1C(=O)C(CC(=O)NCCCN(C)C)C[C@H](C(=O)N2CCOCC2)[C@@]31CCC1CCCC1 (stereo partly specified)	-19.4	31.2% (inactive)
Cc1ccc(/C=N/NC(=O)CN2CCN(Cc3ccccc3)CC2)s1	1.3	2.92% (inactive)
NC(=O)CSc1nnc(-c2cccc(S(=O)(=O)N3CCOCC3)c2)o1	2.86	9.91% (inactive)
O=C(NCCN1CCOCC1)c1cc(-c2cccs2)nc2ccccc12	34.9	13.5% (inactive)
Cc1cccc(NC(=O)CN2C(=O)c3ccccc3C2=O)c1C	2.88	-5.58% (inactive)
